# Reference: ChEMBL document CHEMBL5606458, “ASAP - ZIKV NS2B-NS3 protease fluorescence single point” (2024)
# In all, about 2,700 compounds went through this assay and about 160 (5.9%) showed an effect of 50% or more. This is one part of a sample in which strong results are shown more often than they occur.
# Target: Nonstructural protein 3 (Zika virus) (UniProt A0A024AXB9)
# [1] = PRVABC59, Concentration 50.0 uM, Number of replicates 1.0
# Sequence of Nonstructural protein 3 (Zika virus) (A0A024AXB9 as listed by the source): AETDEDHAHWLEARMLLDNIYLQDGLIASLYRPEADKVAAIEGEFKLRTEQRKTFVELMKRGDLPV
structure (smiles),measurement,setting,value
CN(C)c1ccc(/C=C/C(=O)C(=O)N2CCOCC2)cc1,inhibition,"PRVABC59, Concentration 49.5 uM, Number of replicates 2.0, Standard deviation 0.8258165831779674 %",41.6%
same,inhibition,"PRVABC59, Concentration 99.01 uM, Number of replicates 2.0, Standard deviation 0.46055378654400303 %",57.5%
same,inhibition,"PRVABC59, Concentration 198.0 uM, Number of replicates 2.0, Standard deviation 1.0005081895850734 %",76.2%
O=C(/C=C/c1ccc(N2CCNCC2)cc1)C(=O)N1CCOCC1,inhibition,"PRVABC59, Concentration 49.5 uM, Number of replicates 2.0, Standard deviation 0.677594356674037 %",0.889%
same,inhibition,"PRVABC59, Concentration 99.01 uM, Number of replicates 2.0, Standard deviation 0.8893426734771035 %",5.61%
same,inhibition,"PRVABC59, Concentration 198.0 uM, Number of replicates 2.0, Standard deviation 1.259902148857129 %",13.4%
NCc1ccc(/C=C/C(=O)C(=O)N2CCOCC2)cc1,inhibition,"PRVABC59, Concentration 49.5 uM, Number of replicates 2.0, Standard deviation 0.6564199696429821 %",37.2%
same,inhibition,"PRVABC59, Concentration 99.01 uM, Number of replicates 2.0, Standard deviation 0.38644007072414227 %",58.8%
same,inhibition,"PRVABC59, Concentration 198.0 uM, Number of replicates 2.0, Standard deviation 0.034408012774717715 %",79%
COc1cc(Cc2c(-c3ccc(F)cc3)noc2C)nc(N2CCNCC2)n1,inhibition,"PRVABC59, Concentration 49.5 uM, Number of replicates 2.0, Standard deviation 1.339595433070256 %",48.7%
same,inhibition,"PRVABC59, Concentration 99.01 uM, Number of replicates 2.0, Standard deviation 0.7981008155972035 %",67.2%
same,inhibition,"PRVABC59, Concentration 198.0 uM, Number of replicates 2.0, Standard deviation 0.25862115465775987 %",83.1%
COc1cc(Cc2ccc3[nH]ncc3c2)nc(N2CCNCC2)n1,inhibition,"PRVABC59, Concentration 49.5 uM, Number of replicates 2.0, Standard deviation 0.053655972727460886 %",4.68%
same,inhibition,"PRVABC59, Concentration 99.01 uM, Number of replicates 2.0, Standard deviation 0.44117163102560114 %",11%
same,inhibition,"PRVABC59, Concentration 198.0 uM, Number of replicates 2.0, Standard deviation 0.2881536199967374 %",21.6%
COc1cc(Cc2ccnc(N3CCNCC3)c2)nc(N2CCNCC2)n1,inhibition,"PRVABC59, Concentration 49.5 uM, Number of replicates 2.0, Standard deviation 1.782469122426121 %",19.2%
same,inhibition,"PRVABC59, Concentration 99.01 uM, Number of replicates 2.0, Standard deviation 1.2150848760245847 %",30.9%
same,inhibition,"PRVABC59, Concentration 198.0 uM, Number of replicates 2.0, Standard deviation 1.1140443816280838 %",44%
CC(C)(C)OC(=O)N[C@H](C(=O)Nc1cccc(CN)c1)c1ccc(OCc2ccccc2)cc1,inhibition,"PRVABC59, Concentration 49.5 uM, Number of replicates 2.0, Standard deviation 0.15500599357942563 %",7.17%
same,inhibition,"PRVABC59, Concentration 99.01 uM, Number of replicates 2.0, Standard deviation 1.1863939989566727 %",43.6%
same,inhibition,"PRVABC59, Concentration 198.0 uM, Number of replicates 2.0, Standard deviation 0.6438743701278353 %",80.9%
CC(C)(C)OC(=O)N[C@H](C(=O)Nc1ccc(CN)cc1)c1ccc(OCc2ccccc2)cc1,inhibition,"PRVABC59, Concentration 49.5 uM, Number of replicates 2.0, Standard deviation 0.6279742186460096 %",5.64%
same,inhibition,"PRVABC59, Concentration 99.01 uM, Number of replicates 2.0, Standard deviation 1.57987158185777 %",32.3%
same,inhibition,"PRVABC59, Concentration 198.0 uM, Number of replicates 2.0, Standard deviation 0.42725710187082055 %",70.3%
CC(C)Nc1nc2ccc(C(=O)Nc3nnnn3-c3ccccn3)cc2[nH]1,inhibition,"PRVABC59, Concentration 50.0 uM, Number of replicates 2.0, Standard deviation 0.2871029833570578 %",13.5%
same,inhibition,"PRVABC59, Concentration 100.0 uM, Number of replicates 2.0, Standard deviation 0.2358348824788301 %",30.1%
same,inhibition,"PRVABC59, Concentration 200.0 uM, Number of replicates 2.0, Standard deviation 0.2742876440114413 %",66.8%
CC(C)Nc1nc2ccc(C(=O)Nc3ccc4cn[nH]c4n3)cc2[nH]1,inhibition,"PRVABC59, Concentration 49.5 uM, Number of replicates 2.0, Standard deviation 0.40894109303235027 %",7.41%
same,inhibition,"PRVABC59, Concentration 99.01 uM, Number of replicates 2.0, Standard deviation 0.19020569275657198 %",13.2%
same,inhibition,"PRVABC59, Concentration 198.0 uM, Number of replicates 2.0, Standard deviation 0.6447955316488895 %",25.2%
CCn1ccnc(N2CC[C@@H](C(=O)NC)C2)c1=O,inhibition,"PRVABC59, Concentration 49.5 uM, Number of replicates 2.0, Standard deviation 1.330415175115007 %",6.78%
same,inhibition,"PRVABC59, Concentration 99.01 uM, Number of replicates 2.0, Standard deviation 0.8792533922931717 %",13.1%
same,inhibition,"PRVABC59, Concentration 198.0 uM, Number of replicates 2.0, Standard deviation 1.1945536288283818 %",25%
c1ccc2c([C@H]3CCN(CC[C@H]4CCOC4)C3)c[nH]c2c1,inhibition,"PRVABC59, Concentration 49.5 uM, Number of replicates 2.0, Standard deviation 1.796591735840356 %",1.3%
same,inhibition,"PRVABC59, Concentration 99.01 uM, Number of replicates 2.0, Standard deviation 1.8008191859181881 %",8.43%
same,inhibition,"PRVABC59, Concentration 198.0 uM, Number of replicates 2.0, Standard deviation 1.4478420270377552 %",18.7%
CCCC[C@H](N)C(=O)N[C@@H](C(=O)NCc1ccc(C(N)=O)cc1)c1ccc(OCc2ccccc2)cc1,inhibition,"PRVABC59, Concentration 49.5 uM, Number of replicates 2.0, Standard deviation 2.90329459480482 %",4.12%
same,inhibition,"PRVABC59, Concentration 99.01 uM, Number of replicates 2.0, Standard deviation 3.493094389705784 %",14.2%
same,inhibition,"PRVABC59, Concentration 198.0 uM, Number of replicates 2.0, Standard deviation 4.814160045121922 %",56.8%
CCCC[C@H](N)C(=O)N[C@H](C(=O)NCc1ccc(C(N)=O)cc1)c1ccc(OCc2ccccc2)cc1,inhibition,"PRVABC59, Concentration 49.5 uM, Number of replicates 2.0, Standard deviation 4.202595364768841 %",4.08%
same,inhibition,"PRVABC59, Concentration 99.01 uM, Number of replicates 2.0, Standard deviation 1.455996262112855 %",82.9%
same,inhibition,"PRVABC59, Concentration 198.0 uM, Number of replicates 2.0, Standard deviation 0.15670265711308018 %",99.2%
CC(C)Cn1cccc(C(=O)Nc2ccnc3ccccc23)c1=O,inhibition,"PRVABC59, Concentration 49.5 uM, Number of replicates 2.0, Standard deviation 2.895437242130631 %",20.1%
same,inhibition,"PRVABC59, Concentration 99.01 uM, Number of replicates 2.0, Standard deviation 37.62280174563721 %",0.798%
same,inhibition,"PRVABC59, Concentration 198.0 uM, Number of replicates 2.0, Standard deviation 2.6549790189575497 %",10.2%
CCn1c(=O)c(N2CC[C@@H](CO)C2)nc2ccccc21,inhibition,"PRVABC59, Concentration 49.5 uM, Number of replicates 2.0, Standard deviation 1.0667198770713235 %",20.2%
same,inhibition,"PRVABC59, Concentration 99.01 uM, Number of replicates 2.0, Standard deviation 2.3733193853793706 %",36.2%
same,inhibition,"PRVABC59, Concentration 198.0 uM, Number of replicates 2.0, Standard deviation 1.8335969585925045 %",55.9%
O=c1c(N2CC[C@H](CO)C2)nccn1C1CC1,inhibition,"PRVABC59, Concentration 49.5 uM, Number of replicates 2.0, Standard deviation 2.4909219053667124 %",11.8%
same,inhibition,"PRVABC59, Concentration 99.01 uM, Number of replicates 2.0, Standard deviation 2.8453613913030793 %",19.9%
same,inhibition,"PRVABC59, Concentration 198.0 uM, Number of replicates 2.0, Standard deviation 1.2782808722061834 %",35.4%
CCn1ccnc(N2CC[C@@H](CO)C2)c1=O,inhibition,"PRVABC59, Concentration 49.5 uM, Number of replicates 2.0, Standard deviation 1.691792032316267 %",9.83%
same,inhibition,"PRVABC59, Concentration 99.01 uM, Number of replicates 2.0, Standard deviation 1.0699999134098355 %",17.4%
same,inhibition,"PRVABC59, Concentration 198.0 uM, Number of replicates 2.0, Standard deviation 1.0674090623381738 %",29.5%
N[C@H]1CCN(c2cccc(CNC(=O)c3ccc4[nH]c(=O)[nH]c4c3F)n2)C1,inhibition,"PRVABC59, Concentration 49.5 uM, Number of replicates 2.0, Standard deviation 1.7942103071905888 %",0.083%
same,inhibition,"PRVABC59, Concentration 99.01 uM, Number of replicates 2.0, Standard deviation 0.9354948212956848 %",1.95%
same,inhibition,"PRVABC59, Concentration 198.0 uM, Number of replicates 2.0, Standard deviation 18.65130084254076 %",51.2%
NC(=O)C1(N2CCCCC2)CCN(C(=O)C2CCN(c3ccc(C=O)cc3)CC2)CC1,inhibition,[1],55.7%
N#CC1(c2ccccc2)CCN(C(=O)C2CCN(c3ccc(C=O)cc3)CC2)CC1,inhibition,[1],12.6%
O=Cc1ccc(N2CCC(C(=O)N3CCN(c4cccc(O)c4)CC3)CC2)cc1,inhibition,[1],36.7%
